Experimental data reported in PubChem BioAssay AID1159580 (chemical genetic matrix, 2015).
The whole screen tested about 5,500 compounds, of which about 2,000 (36%) were called active. About 18% were inconclusive and are not listed. No stated cut-off is given here; in the data, active means normalized growth mostly below about 0.91 (no sharp cut-off); inconclusive means no clear call, values can overlap the other calls; inactive means mostly above about 0.92. The list shows a part of the results.

Test: chemical genetic growth profiling, strain panel (AID 1159580);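 further: tested at 20 µM; growth read once vehicle control cultures reached saturation at 30 °C; 1 = growth at the plate median or of vehicle wells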
Details: S. cerevisiae deletion strains, growth OD

Measured: normalized growth

C=C1C2CC[C@H]3[C@]4(C)C[C@H](OC5OC(CO)C(OS(=O)(=O)O)C(OS(=O)(=O)O)C5OC(=O)CC(C)C)C[C@@H](C(=O)O)[C@H]4CC[C@]3(C2)[C@H]1O (some centres undefined)
inactive: locus YAL013W, strain DEP1, stronger effect = lower value 1.01 | locus YAL021C, strain ccr4, stronger effect = lower value 0.974 | locus YAL026C, strain drs2, stronger effect = lower value 1.01 | locus YAL030W, strain snc1, stronger effect = lower value 1.01 | locus YBL061C, strain skt5, stronger effect = lower value 1.01 | locus YBR009C, strain hhf1, stronger effect = lower value 1.02 | locus YBR021W, strain FUR4, stronger effect = lower value 1.02 | locus YBR023C, strain chs3, stronger effect = lower value 1.01 | locus YBR171W, strain sec66, stronger effect = lower value 1.01 | locus YBR229C, strain ROT2, stronger effect = lower value 1.01 | locus YBR231C, strain swc5, stronger effect = lower value 1.02 | locus YBR279W, strain paf1, stronger effect = lower value 1.01 | locus YCL011C, strain gbp2, stronger effect = lower value 1.01 | locus YCL016C, strain dcc1, stronger effect = lower value 1 | locus YCL029C, strain bik1, stronger effect = lower value 0.983 | locus YCL061C, strain MRC1, stronger effect = lower value 1.01 | locus YCL069W, strain vba3, stronger effect = lower value 1.02 | locus YCR088W, strain abp1, stronger effect = lower value 1.01 | locus YDL005C, strain med2, stronger effect = lower value 1 | locus YDL035C, strain GPR1, stronger effect = lower value 1.01 | locus YDL040C, strain nat1, stronger effect = lower value 1 | locus YDL074C, strain BRE1, stronger effect = lower value 1.04 | locus YDL101C, strain DUN1, stronger effect = lower value 1.02 | locus YDL134C, strain PPH21, stronger effect = lower value 1.01 | locus YDL185W, strain tfp1, stronger effect = lower value 0.986 | locus YDL192W, strain arf1, stronger effect = lower value 0.986 | locus YDR001C, strain nth1, stronger effect = lower value 1.01 | locus YDR069C, strain doa4, stronger effect = lower value 1.02 | locus YDR101C, strain arx1, stronger effect = lower value 0.979 | locus YDR137W, strain rgp1, stronger effect = lower value 1.01 | locus YDR150W, strain NUM1, stronger effect = lower value 1.01 | locus YDR159W, strain sac3, stronger effect = lower value 1.01 | locus YDR162C, strain NBP2, stronger effect = lower value 1.04 | locus YDR195W, strain ref2 0.999 | locus YDR297W, strain sur2, stronger effect = lower value 1.01 | locus YDR318W, strain mcm21, stronger effect = lower value 0.978 | locus YDR334W, strain swr1, stronger effect = lower value 1.01 | locus YDR335W, strain msn5, stronger effect = lower value 1.01 | locus YDR388W, stronger effect = lower value 0.988 | locus YDR392W, strain spt3, stronger effect = lower value 0.942 | locus YDR502C, strain sam2, stronger effect = lower value 0.994 | locus YEL003W, strain gim4, stronger effect = lower value 1.01 | locus YEL037C, strain rad23, stronger effect = lower value 1.01 | locus YEL061C, strain CIN8 (second series), stronger effect = lower value 1 | locus YEL061C, strain CIN8, stronger effect = lower value 1 | locus YER015W, strain faa2, stronger effect = lower value 1.01 | locus YER016W, strain bim1, stronger effect = lower value 1.01 | locus YER110C, stronger effect = lower value 0.975 | locus YER111C, strain swi4, stronger effect = lower value 1.01 | locus YER155C, strain BEM2 (second series), stronger effect = lower value 1.02 | locus YER155C, strain BEM2, stronger effect = lower value 1.02 | locus YER167W, strain BCK2, stronger effect = lower value 1 | locus YFR010W, strain ubp6, stronger effect = lower value 1.01 | locus YGL078C, strain dbp3, stronger effect = lower value 0.978 | locus YGL086W, strain mad1, stronger effect = lower value 0.972 | locus YGL167C, strain pmr1, stronger effect = lower value 1.01 | locus YGL173C, strain kem1, stronger effect = lower value 1.01 | locus YGL227W, strain vid30, stronger effect = lower value 1.01 | locus YGL240W, strain doc1, stronger effect = lower value 1.03 | locus YGL248W, strain PDE1, stronger effect = lower value 1.01 | locus YGL253W, strain hxk2, stronger effect = lower value 1.01 | locus YGR078C, strain PAC10, stronger effect = lower value 1.03 | locus YGR135W, strain pre9, stronger effect = lower value 0.987 | locus YGR229C, strain SMI1, stronger effect = lower value 1.02 | locus YGR252W, strain gcn5, stronger effect = lower value 1.02 | locus YHR013C, strain ard1, stronger effect = lower value 0.999 | locus YHR027C, strain rpn1, stronger effect = lower value 1.01 | locus YHR030C, strain SLT2, stronger effect = lower value 1 | locus YHR079C, strain IRE1 (second series), stronger effect = lower value 0.987 | locus YHR094C, strain hxt1, stronger effect = lower value 0.988 | locus YHR129C, strain ARP1, stronger effect = lower value 1.01 | locus YHR142W, strain chs7, stronger effect = lower value 0.985 | locus YHR200W, strain rpn10, stronger effect = lower value 0.996 | locus YIL066C, strain RNR3, stronger effect = lower value 1.02 | locus YIL073C, strain SPO22, stronger effect = lower value 0.966 | locus YIL125W, strain kgd1, stronger effect = lower value 0.97 | locus YIR030C, strain dcg1, stronger effect = lower value 0.99 | locus YJL092W, strain hpr5, stronger effect = lower value 1.01 | locus YJL095W, strain BCK1 (second series), stronger effect = lower value 1.01 | locus YJL095W, strain BCK1, stronger effect = lower value 1.02 | locus YJL115W, strain asf1, stronger effect = lower value 1.01 | locus YJL129C, strain trk1, stronger effect = lower value 1.01 | locus YJL134W, strain LCB3, stronger effect = lower value 1.01 | locus YJL154C, strain vps35, stronger effect = lower value 1.01 | locus YJL164C, strain tpk1, stronger effect = lower value 1 | locus YJL166W, strain qcr8, stronger effect = lower value 1 | locus YJL168C, strain set2, stronger effect = lower value 0.985 | locus YJL187C, strain SWE1 (second series), stronger effect = lower value 1.02 | locus YJL187C, strain SWE1, stronger effect = lower value 1.02
